Laboratory results from ChEMBL document CHEMBL3988442, “University of Dundee, Small-Polar-MMV Screening Library” (2021).

Key:
[1] = biological target: T1, Aspartate--tRNA(Asp/Asn) ligase (Mycobacterium tuberculosis (strain ATCC 25618 / H37Rv)) (UniProt P9WFW3); assay: Assay for Asp RNA synthetase-1 from Mycobacterium tuberculosis; assay type: functional; parameters: scale not given: direction of the effect not stated beside the values; details: 30 µM; further: in the data most compounds retested in dose-response had high values
T1 sequence (whole entry): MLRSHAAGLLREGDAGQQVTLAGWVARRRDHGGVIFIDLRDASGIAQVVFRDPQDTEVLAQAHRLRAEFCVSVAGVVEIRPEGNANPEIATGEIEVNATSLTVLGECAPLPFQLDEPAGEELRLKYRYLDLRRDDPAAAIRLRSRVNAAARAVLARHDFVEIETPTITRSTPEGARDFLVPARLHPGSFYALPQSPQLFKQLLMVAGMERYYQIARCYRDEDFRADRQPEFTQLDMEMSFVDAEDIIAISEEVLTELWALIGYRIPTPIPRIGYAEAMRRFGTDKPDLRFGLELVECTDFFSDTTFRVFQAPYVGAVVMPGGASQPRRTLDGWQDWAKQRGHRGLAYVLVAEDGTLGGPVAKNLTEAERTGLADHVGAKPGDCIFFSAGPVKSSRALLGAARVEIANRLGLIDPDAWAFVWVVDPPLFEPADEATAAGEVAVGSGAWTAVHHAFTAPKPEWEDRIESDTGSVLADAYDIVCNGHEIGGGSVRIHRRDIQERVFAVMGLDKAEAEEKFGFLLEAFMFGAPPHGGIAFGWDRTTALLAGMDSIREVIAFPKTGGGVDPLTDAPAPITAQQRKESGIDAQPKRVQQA

[2] = biological target: Shiga toxin 2 (Escherichia coli O157:H7) (UniProt P09385+P09386); assay: E. coli 0.157:H7 Shiga Toxin SOP - stx2 screening assay; assay type: functional; parameters: scale not given: direction of the effect not stated beside the values; details: 30 µM

COc1c(C2CCCN2CC(=O)Nc2cc(C)no2)c(C)nn1C (centres undefined)
Percent Effect [1]: 2.74%
Percent Effect [2]: 12.9%

Cc1ncoc1C(=O)N1C[C@H]2CCC[C@@]2(COCC2CCOCC2)C1
Percent Effect [1]: -1.27%
Percent Effect [2]: 3.67%

c1cn2c(n1)CN(CC1CC1)CC(CN1CCOCC1)C2 (centres undefined)
Percent Effect [1]: 11.1%
Percent Effect [2]: -18%

CC(NCC1=Cc2cc(Cl)ccc2OC1)c1nnc2n1CCCC2 (centres undefined)
Percent Effect [1]: 1.06%
Percent Effect [2]: -9.58%

COC(=O)CCNC(=O)c1ccoc1CN1c2ccccc2CC1C (centres undefined)
Percent Effect [1]: 0.0912%
Percent Effect [2]: -1.74%

CN(C)CC1CN(c2ccc(C#N)cn2)CCO1 (centres undefined)
Percent Effect [1]: 0.899%
Percent Effect [2]: 22.4%

CCCc1c(C(=O)NC2CCCC2)nnn1-c1ccc(OC)cc1
Percent Effect [1]: -1.57%
Percent Effect [2]: -4.2%

COc1cc(S(=O)(=O)N2CCCc3ccccc32)cc(C(=O)O)c1OC
Percent Effect [1]: 7.13%
Percent Effect [2]: -8.55%

CCOCC1CN(Cc2cccc(C#N)c2)Cc2nccn2C1 (centres undefined)
Percent Effect [1]: -2.92%
Percent Effect [2]: -10.3%

CCn1cc(CN(C)S(=O)(=O)c2cc(Cl)ccc2Cl)cn1
Percent Effect [1]: -5.08%
Percent Effect [2]: -51.4%

COCCN1CCN(C(=O)C2CC=CC2)Cc2cccnc21
Percent Effect [1]: -1.63%
Percent Effect [2]: -23.9%

Cc1sc(NC(=O)CN(C)S(C)(=O)=O)c(C#N)c1C
Percent Effect [1]: 1.76%
Percent Effect [2]: -4.6%

NC(=O)NCCC(=O)NCc1cccnc1N1CCc2ccccc2C1
Percent Effect [1]: -1.71%
Percent Effect [2]: 6.61%

O=C(Cc1ccc(F)cc1)N1CCn2cc(Cn3cccn3)nc2C1
Percent Effect [1]: 5%
Percent Effect [2]: 5.65%

COCC1c2c(cnn2CC2CC2)CCN1Cc1ccc(OC)cc1 (centres undefined)
Percent Effect [1]: 0.786%
Percent Effect [2]: 4.64%

O=C(Nc1nnc(C2CC2)s1)NC1CCN(Cc2ccccc2)C1 (centres undefined)
Percent Effect [1]: -0.344%
Percent Effect [2]: -174%

O=C(c1cccc(Cn2ccnc2)c1)N1CCCC(n2ccnc2)C1 (centres undefined)
Percent Effect [1]: -0.874%
Percent Effect [2]: -7.22%
